Assay [1] concerns the target Cytochrome P450 2D6 (Homo sapiens) (UniProt P10635). As to the kind of experiment: Cytochrome P450 Family 2 Subfamily D Member 6 (CYP2D6) small molecule antagonists: luciferase reporter qHTS assay (AID 1671196). For activity change, negative = inhibition: series mostly up to about 120 µM. Note: nearly all actives have a fitted effect of over 50% in size. The method in brief:
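Enzyme and proluciferin substrate were first combined with test chemical for 10 min at room temperature. Adding NADPH regeneration solution started a 1 h reaction, stopped with luciferin detection reagent and read by luminescence 20 min later.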

Assay [2] has as its target Cytochrome P450 2C19 (Homo sapiens) (UniProt P33261). In words: Cytochrome P450 Family 2 Subfamily C Member 19 (CYP2C19) small molecule antagonists: luciferase reporter qHTS assay (AID 1671197). For activity change, negative = inhibition: series mostly up to about 120 µM. Note: nearly all actives have a fitted effect of over 65% in size. In short, it runs like this: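 Luminescent readout of CYP2C19 activity: luciferin product detected 20 min after adding detection reagent. Before that, compound and enzyme-substrate mix preincubated 10 min at room temperature; NADPH-regenerating system started a 1 h, 37C reaction. Ketoconazole as positive control.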

The target of assay [3] is Cytochrome P450 2C9 (Homo sapiens) (UniProt P11712). As to the kind of experiment: Cytochrome P450 Family 2 Subfamily C Member 9 (CYP2C9) small molecule antagonists: luciferase reporter qHTS assay (AID 1671198). For activity change, negative = inhibition: series mostly up to about 120 µM. Note: nearly all actives have a fitted effect of over 50% in size. In short, it runs like this: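 CYP2C9 activity was measured with a P450-Glo proluciferin substrate. Enzyme–substrate mix was held with compound for 10 min at room temperature, then NADPH regeneration solution was added for 1 h at 37C. Luciferin product was read as luminescence.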
Cytochrome P450 2C9 (Homo sapiens), sequence (P11712 whole entry, looked up): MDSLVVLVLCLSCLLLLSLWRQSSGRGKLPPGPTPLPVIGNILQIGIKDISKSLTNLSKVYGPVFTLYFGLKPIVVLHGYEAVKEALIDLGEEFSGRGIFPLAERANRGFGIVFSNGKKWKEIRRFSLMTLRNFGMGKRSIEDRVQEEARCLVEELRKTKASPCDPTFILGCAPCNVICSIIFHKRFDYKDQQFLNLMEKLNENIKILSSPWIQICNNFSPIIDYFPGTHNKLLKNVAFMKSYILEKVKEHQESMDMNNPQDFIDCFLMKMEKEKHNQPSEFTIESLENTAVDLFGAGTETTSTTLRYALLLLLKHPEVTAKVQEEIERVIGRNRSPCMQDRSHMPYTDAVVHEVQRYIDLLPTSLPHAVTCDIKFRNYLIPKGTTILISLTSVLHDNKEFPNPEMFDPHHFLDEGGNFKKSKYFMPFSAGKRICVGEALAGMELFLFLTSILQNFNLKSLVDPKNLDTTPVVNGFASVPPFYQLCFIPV
For orientation: In a reporter assay the amount or activity of a reporter protein is the signal.

Assay [4] deals with Cytochrome P450 1A2 (Homo sapiens) (UniProt P05177). In words: Cytochrome P450 Family 1 Subfamily A Member 2 (CYP1A2) small molecule antagonists: luciferase reporter qHTS assay (AID 1671199). For activity change, negative = inhibition: series mostly up to about 120 µM. Note: nearly all actives have a fitted effect of over 50% in size. The method in brief:
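Compounds were incubated with CYP1A2 and a luminogenic proluciferin substrate for 10 min at room temperature before the reaction was started with NADPH regeneration solution. After 1 h, detection reagent was added and light output, proportional to CYP activity, was recorded.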

Assay [5] concerns the target Voltage-gated inwardly rectifying potassium channel KCNH2 (Homo sapiens) (UniProt Q12809). As to the kind of experiment: Human Ether-a-go-go-Related Gene (hERG) channel small molecule antagonists: fluorescence cell-based qHTS assay (AID 1671200).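 For activity change, negative = inhibition: hERG-expressing U2OS cells given a thallium stimulus after FluxOR II dye loading; series mostly up to about 77 µM.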 Note: nearly all actives have a fitted effect of over 50% in size. In short, it runs like this: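 Measured: Tl+ flux via fluorescence (480/540 nm) in hERG-expressing U2OS cells after 1 h dye loading at room temperature.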
In general terms: Block of hERG is tested as a sign of cardiac risk.

The target of assay [6] is Cytochrome P450 3A4 (Homo sapiens) (UniProt P08684). As to the kind of experiment: Cytochrome P450 Family 3 Subfamily A Member 4 (CYP3A4) small molecule antagonists: luciferase reporter qHTS assay (AID 1671201). For activity change, negative = inhibition: series mostly up to about 120 µM. Note: nearly all actives have a fitted effect of over 50% in size. The method in brief: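 Setup: enzyme-substrate mix, compound pin transfer, 10 min RT. Reaction: NADPH regeneration solution, 1 h RT. Readout: detection reagent stops turnover, luminescence measured after 20 min, expressed in relative luminescence units.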
Cytochrome P450 3A4 (Homo sapiens), sequence (P08684 whole entry, looked up): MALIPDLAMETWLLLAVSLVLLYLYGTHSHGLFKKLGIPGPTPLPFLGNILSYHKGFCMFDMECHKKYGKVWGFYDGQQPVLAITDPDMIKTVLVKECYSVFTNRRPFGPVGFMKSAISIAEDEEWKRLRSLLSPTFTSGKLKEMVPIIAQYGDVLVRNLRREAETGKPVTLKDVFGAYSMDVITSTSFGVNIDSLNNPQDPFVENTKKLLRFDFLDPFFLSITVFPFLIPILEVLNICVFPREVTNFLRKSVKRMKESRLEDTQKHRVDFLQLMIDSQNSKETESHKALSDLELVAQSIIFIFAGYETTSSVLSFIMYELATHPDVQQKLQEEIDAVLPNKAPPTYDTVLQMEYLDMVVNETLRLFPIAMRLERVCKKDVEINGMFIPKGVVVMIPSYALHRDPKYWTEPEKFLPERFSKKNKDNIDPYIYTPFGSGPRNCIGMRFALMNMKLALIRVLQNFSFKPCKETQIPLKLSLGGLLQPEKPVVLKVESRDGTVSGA

Inconclusive results are not listed. Unmarked numbers belong to inactive results. Calls of active or inactive are those of the source. Calls come from the whole dose curve; as a rule, active = well fitted curve in the direction sought with a large enough effect in the repeat runs; inconclusive = weak or mixed curves; inactive = no such curve, though single readings can be large; an effect the other way counts as inactive or inconclusive.
% is set by controls: 0 for no effect and ±100 for the full control effect; potency is the fitted concentration of half-maximal effect.

Cytochrome P450 1A2 (Homo sapiens), sequence (P05177 whole entry, looked up): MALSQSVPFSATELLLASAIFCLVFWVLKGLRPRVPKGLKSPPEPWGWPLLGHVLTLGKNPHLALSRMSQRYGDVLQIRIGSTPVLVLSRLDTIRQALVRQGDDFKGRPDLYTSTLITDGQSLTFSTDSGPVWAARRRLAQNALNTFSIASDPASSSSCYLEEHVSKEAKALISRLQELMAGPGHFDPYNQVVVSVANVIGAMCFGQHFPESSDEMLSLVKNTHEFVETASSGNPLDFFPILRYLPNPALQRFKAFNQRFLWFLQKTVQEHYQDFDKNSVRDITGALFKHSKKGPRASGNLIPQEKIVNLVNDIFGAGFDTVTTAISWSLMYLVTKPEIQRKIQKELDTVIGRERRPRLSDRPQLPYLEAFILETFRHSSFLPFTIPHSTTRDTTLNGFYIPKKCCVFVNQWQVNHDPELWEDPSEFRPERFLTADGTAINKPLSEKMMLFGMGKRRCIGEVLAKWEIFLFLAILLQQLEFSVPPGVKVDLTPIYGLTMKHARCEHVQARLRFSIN
Cytochrome P450 2D6 (Homo sapiens), sequence (P10635 whole entry, looked up): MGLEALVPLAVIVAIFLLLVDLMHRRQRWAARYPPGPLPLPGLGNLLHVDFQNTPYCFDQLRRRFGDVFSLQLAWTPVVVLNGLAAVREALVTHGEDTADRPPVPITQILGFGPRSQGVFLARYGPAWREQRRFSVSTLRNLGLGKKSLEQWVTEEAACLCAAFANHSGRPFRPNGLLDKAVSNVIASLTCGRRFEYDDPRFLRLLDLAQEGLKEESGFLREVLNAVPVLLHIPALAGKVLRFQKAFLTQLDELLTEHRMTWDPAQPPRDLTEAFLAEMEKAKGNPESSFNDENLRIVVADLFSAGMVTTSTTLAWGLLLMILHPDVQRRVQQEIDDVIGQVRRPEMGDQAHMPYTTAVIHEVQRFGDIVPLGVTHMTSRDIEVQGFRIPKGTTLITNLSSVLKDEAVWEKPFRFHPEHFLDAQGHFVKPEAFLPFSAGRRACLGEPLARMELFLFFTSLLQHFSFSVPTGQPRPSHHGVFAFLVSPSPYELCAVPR
Voltage-gated inwardly rectifying potassium channel KCNH2 (Homo sapiens), sequence (Q12809 whole entry, looked up): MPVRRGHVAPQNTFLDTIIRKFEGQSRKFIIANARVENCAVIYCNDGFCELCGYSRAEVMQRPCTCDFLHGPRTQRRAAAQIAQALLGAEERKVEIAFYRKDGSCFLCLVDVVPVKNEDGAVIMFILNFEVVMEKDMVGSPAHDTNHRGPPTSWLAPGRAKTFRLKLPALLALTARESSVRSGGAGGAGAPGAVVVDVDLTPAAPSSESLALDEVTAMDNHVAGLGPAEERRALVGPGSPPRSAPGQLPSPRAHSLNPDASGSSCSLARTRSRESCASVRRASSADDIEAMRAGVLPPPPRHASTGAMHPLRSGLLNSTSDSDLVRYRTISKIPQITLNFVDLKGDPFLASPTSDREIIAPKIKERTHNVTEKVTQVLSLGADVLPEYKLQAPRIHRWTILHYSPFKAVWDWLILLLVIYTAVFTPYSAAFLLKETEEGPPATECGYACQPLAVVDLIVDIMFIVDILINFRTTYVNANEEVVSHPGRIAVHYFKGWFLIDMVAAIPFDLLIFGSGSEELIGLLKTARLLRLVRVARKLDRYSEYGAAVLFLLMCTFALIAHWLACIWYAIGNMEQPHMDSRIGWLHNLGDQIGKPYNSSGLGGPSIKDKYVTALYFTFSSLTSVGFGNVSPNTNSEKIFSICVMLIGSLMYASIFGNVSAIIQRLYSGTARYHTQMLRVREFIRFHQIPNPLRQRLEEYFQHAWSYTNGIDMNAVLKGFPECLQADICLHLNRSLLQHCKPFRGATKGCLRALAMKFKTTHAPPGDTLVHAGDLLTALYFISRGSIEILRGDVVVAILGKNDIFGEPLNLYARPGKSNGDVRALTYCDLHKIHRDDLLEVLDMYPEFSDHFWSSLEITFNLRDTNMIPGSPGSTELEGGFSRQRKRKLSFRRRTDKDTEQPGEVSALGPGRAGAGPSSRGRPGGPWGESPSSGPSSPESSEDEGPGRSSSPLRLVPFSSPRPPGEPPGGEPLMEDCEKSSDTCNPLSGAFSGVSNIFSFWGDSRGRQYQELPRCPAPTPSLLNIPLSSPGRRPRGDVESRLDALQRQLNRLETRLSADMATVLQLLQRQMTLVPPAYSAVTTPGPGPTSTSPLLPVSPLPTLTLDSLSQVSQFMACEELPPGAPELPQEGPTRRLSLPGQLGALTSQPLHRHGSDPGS
Cytochrome P450 2C19 (Homo sapiens), sequence (P33261 whole entry, looked up): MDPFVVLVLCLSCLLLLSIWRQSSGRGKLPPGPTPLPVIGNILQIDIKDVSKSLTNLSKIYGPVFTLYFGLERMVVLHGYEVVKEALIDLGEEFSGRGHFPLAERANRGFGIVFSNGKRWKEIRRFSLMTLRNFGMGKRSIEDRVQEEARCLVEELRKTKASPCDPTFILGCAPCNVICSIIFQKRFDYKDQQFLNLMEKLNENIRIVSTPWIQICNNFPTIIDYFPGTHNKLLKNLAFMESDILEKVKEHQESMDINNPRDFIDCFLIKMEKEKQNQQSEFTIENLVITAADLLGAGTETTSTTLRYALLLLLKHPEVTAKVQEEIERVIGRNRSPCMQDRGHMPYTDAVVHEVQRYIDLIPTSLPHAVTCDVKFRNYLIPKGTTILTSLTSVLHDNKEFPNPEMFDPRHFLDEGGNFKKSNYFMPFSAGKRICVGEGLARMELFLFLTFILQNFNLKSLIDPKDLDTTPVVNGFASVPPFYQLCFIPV

In the case of `OCCN1CCN(CCO)CC1`, the Potency result in assay [1], in assay [2], in assay [3], in assay [4], in assay [5] and in assay [6] was “inactive” throughout.

In the case of `CC1CN(c2ccccc2)NC1=O` (centres undefined), the Potency in assay [1] was 31.7 µM (active); in assay [2], 12.6 µM (active); in assay [3] it was 20 µM (active); in assay [4], 22.4 µM (active). In addition, the Potency entry in assay [5] was “inactive”.

For the compound `CC(C)(C)c1ccc(OC(=O)c2ccccc2O)cc1`, the Potency entry in assay [1], in assay [2] and in assay [5] was “inactive” each time. Further, the Potency was 31.7 µM (active) in assay [3] and 39.9 µM (active) in assay [4].

As for `O=C1CCN(c2ccccc2)N1`, the Potency in assay [1] is 35.7 µM (active); in assay [2], 80 µM (active); in assay [3], 8 µM (active); in assay [4], 35.7 µM (active); in assay [6] it was 35.7 µM (active). Also, the Potency result in assay [5] was “inactive”.

Consider `NC/C=C/C(=O)O`, for which the Potency entry in assay [1], in assay [2], in assay [3], in assay [4], in assay [5] and in assay [6] was “inactive” each time.

As to `Cc1cc2nc(N)sc2cc1C`, the Potency in assay [1] is 32 µM (active); in assay [2] it was 28.5 µM (active); in assay [3], 35.9 µM (active); in assay [4], 1.14 µM (active); in assay [6], 25.4 µM (active). Also, the Potency entry in assay [5] was “inactive”.

For `C[C@@H]1CN(c2c(F)c(F)c3c(=O)c(C(=O)O)cn(C4CC4)c3c2F)C[C@H](C)N1`, the activity change, negative = inhibition in assay [1] is -28.8% [at 23.6 µM]; in assay [2], 5.04% [at 23.6 µM]; in assay [5], 7.01% [at 15.8 µM]. In addition, the Potency result in assay [3] and in assay [4] was “inactive” in each case.

As to `Cc1nc(-c2ccccn2)ncc1C(=O)Nn1cc(C)c2cc(F)ccc21`, the Potency in assay [1] is 44.8 µM (active); in assay [2], 56.4 µM (active); in assay [3], 1.59 µM (active); in assay [4] it was 31.7 µM (active); in assay [6] it was 7.96 µM (active). Further, the Potency entry in assay [5] was “inactive”.

Consider `CC(=O)Oc1cc(C(C)C)c(OCCN(C)C)cc1C`, for which the Potency in assay [1] was 15.5 µM (active); in assay [4], 5.12 µM (active). For the same compound, the Potency result in assay [2], in assay [3], in assay [5] and in assay [6] was “inactive” each time.

With `CN(CC1(C)CCCO1)S(=O)(=O)c1ccc(Cl)c(S(N)(=O)=O)c1` (centres undefined), the Potency entry in assay [1], in assay [2], in assay [3] and in assay [4] was “inactive” in each case.

Consider `O=C(O)[C@@H](O)[C@H](O)[C@H](O)[C@@H](O)C(=O)O`, for which the Potency entry in assay [1], in assay [2], in assay [3], in assay [4], in assay [5] and in assay [6] was “inactive” each time.

For `CCC(=O)c1ccc2c(c1)N(CCCN(C)C)c1ccccc1S2`, the Potency in assay [1] is 1.1 µM (active); in assay [2] it was 11 µM (active); in assay [4], 1.82 µM (active); in assay [5], 9.52 µM (active). The Potency result in assay [3] and in assay [6] was “inactive” throughout.

`COc1cc(C)ccc1C(C)C`: the Potency result in assay [1], in assay [2], in assay [3], in assay [4], in assay [5] and in assay [6] was “inactive” each time.

As to `O=C(C(Cl)Cl)N1CCOC12CCCCC2`, the Potency entry in assay [1], in assay [4] and in assay [5] was “inactive” throughout. The Potency in assay [2] was 39.9 µM (active); in assay [3], 63.3 µM (active).

Take `Cc1cc2c(s1)Nc1ccccc1N=C2N1CCN(C)CC1`: the Potency entry in assay [1], in assay [2], in assay [3], in assay [4] and in assay [5] was “inactive” each time.

On to `Cc1cn([C@@H]2O[C@H](CO)[C@@H](O)[C@@H]2F)c(=O)[nH]c1=O`, for which the Potency entry in assay [1], in assay [2], in assay [3], in assay [4], in assay [5] and in assay [6] was “inactive” in each case.

For the compound `CC(C)c1ccccc1`, the Potency entry in assay [1], in assay [2], in assay [3], in assay [4], in assay [5] and in assay [6] was “inactive” in each case.

As to `FC(F)(F)c1ccccc1`, the Potency result in assay [1], in assay [2], in assay [3], in assay [4], in assay [5] and in assay [6] was “inactive” each time.

As for `FC(F)(F)C(Cl)(Cl)Cl`, the Potency entry in assay [1], in assay [2], in assay [3], in assay [4], in assay [5] and in assay [6] was “inactive” in each case.

On to `COc1nc(C)nc(NC(=O)NS(=O)(=O)c2ccccc2OCCCl)n1`, for which the Potency result in assay [1], in assay [2] and in assay [3] was “inactive” in each case. Further, the Potency in assay [4] was 35.4 µM (active).

With `Cc1c(-c2ccccc2)oc2c(C(=O)OCCN3CCCCC3)cccc2c1=O`, in assay [1], the Potency is 5.49 µM (active). The Potency result in assay [2] was “inactive”.

As for `C=CCCC=C`, the Potency result in assay [1], in assay [2], in assay [3], in assay [4], in assay [5] and in assay [6] was “inactive” throughout.

In the case of `CCCCCOc1ccc(C2SC(=O)NC2=O)cc1OCC` (centres undefined), the Potency entry in assay [1] and in assay [2] was “inactive” in each case. For the same compound, the Potency in assay [3] was 9.77 µM (active).

On to `CCCCCCOc1ccc(N)cc1`, for which the Potency in assay [1] was 35.6 µM (active); in assay [2], 2 µM (active); in assay [3], 22.4 µM (active); in assay [4], 3.99 µM (active). Also, the Potency entry in assay [5] is “inactive”.

Consider `CCOc1ccc(NS(=O)(=O)c2ccc(N)cc2)nn1`, for which the Potency result in assay [1], in assay [3], in assay [4], in assay [5] and in assay [6] was “inactive” throughout. The Potency in assay [2] was 30.9 µM (active).

Regarding `FC(F)(F)C(F)(F)C(F)(F)C(F)(F)C(F)(F)C(F)(F)C(F)(F)C(F)(F)Br`, the Potency result in assay [1], in assay [2], in assay [3], in assay [4], in assay [5] and in assay [6] was “inactive” each time.

`CN1CCN(c2c(F)cc3c(=O)c(C(=O)O)cn(CCF)c3c2F)CC1`: the Potency entry in assay [1], in assay [2], in assay [3], in assay [4], in assay [5] and in assay [6] was “inactive” in each case.

Take `Cc1ccsc1C(=CCCN1CCC[C@@H](C(=O)O)C1)c1sccc1C`: the Potency result in assay [1], in assay [2], in assay [3] and in assay [4] was “inactive” in each case.

`O=Cc1ccc(F)c(Br)c1`: the Potency entry in assay [1], in assay [2], in assay [3] and in assay [5] was “inactive” each time. In addition, the Potency in assay [4] is 35.6 µM (active).

These data come from PubChem BioAssay (Tox21).
